These results are taken from PubChem BioAssay (Tox21).

The target in experiment [1] is Progesterone receptor (Homo sapiens) (UniProt P06401). Kind of experiment: qHTS assay to identify small molecule agonists of the progesterone receptor (PR) signaling pathway (AID 1346784; calls by dose curve; further: nearly all actives have a fitted effect of over 30% in size). In outline: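 Using charcoal-stripped serum (2%) to limit endogenous steroids, PR-UAS-bla HEK 293T cells received compounds for 16 hr at 37C after 6 hr plating; beta-lactamase FRET fluorescence was recorded following 2 hr substrate loading at room temperature.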
In general terms: Quantitative high-throughput screening tests each substance at several concentrations.

The target is the same in experiment [2]. Description: qHTS assay to identify small molecule antagonists of the progesterone receptor (PR) signaling pathway (AID 1346795; active means well fitted inhibition curve with a large enough effect in the signal ratio in the repeat runs, not every such curve was filed as active; the % refers to the signal ratio). In outline: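 Inhibition of R5020-induced (1 nM final) beta-lactamase reporter signal in PR-UAS-bla HEK293T cells was scored by FRET fluorescence after overnight (16 hr) compound treatment.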
Experiment [3] can be described thus: qHTS assay to identify small molecule antagonists of the progesterone receptor (PR) signaling pathway - cell viability counter screen (AID 1346798). Further: series mostly up to about 92 µM; nearly all actives have a fitted effect of over 50% in size. In outline: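 ATP content as viability readout: CellTiter-Glo luminescence, 30 min room temperature, in PR-UAS-bla HEK293T cells after 16 hr compound/R5020 treatment at 37C and 5% CO2.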
The nature of experiment [4]: qHTS assay to identify small molecule agonists of the progesterone receptor (PR) signaling pathway - cell viability counter screen (AID 1346799; calls by dose curve; further: nearly all actives have a fitted effect of over 45% in size). In outline:
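Cytotoxicity in PR-bla HEK293T cells: 16 h compound, 37C; CellTiter-Glo added post-FRET read; luminescence after 30 min RT.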

A short description of experiment [5]: qHTS assay to identify small molecule antagonists of the TGF-beta/Smad signaling pathway - cell viability counter screen (AID 1346824). Further: nearly all actives have a fitted effect of over 50% in size. In outline: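 SBE-bla HEK 293T cells, incubated overnight, then compound plus 0.25 ng/mL TGF-beta1 (stock added) for 5 hr at 37 C. Viability was read in the same wells by CellTiter-Glo luminescence after 30 min at room temperature.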

Experiment [6] is described as follows: qHTS assay to identify small molecule agonists of the TGF-beta/Smad signaling pathway - cell viability counter screen (AID 1346829). Further: top concentration of the series differs between compounds; nearly all actives have a fitted effect of over 45% in size. In outline: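 SBE-bla HEK 293T cells plated overnight, compound exposure 5 hr at 37 C. Viability read in the same wells by CellTiter-Glo luminescence after 30 min at room temperature, following the beta-lactamase read.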
The nature of experiment [7]: qHTS assay to identify small molecule agonists of the TGF-beta/Smad signaling pathway (AID 1346859; active means well fitted activation curve with a large enough effect in the signal ratio in the repeat runs, not every such curve was filed as active; the % refers to the signal ratio; further: series mostly up to about 77 µM). In outline: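 Stable Smad binding element-beta-lactamase HEK 293T cells; 5 hr compound exposure at 37 C under 5% CO2; 2 hr room-temperature substrate step; fluorescence excited at 405 nm, collected at 460 nm and 530 nm.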
In experiment [8] the target is Thyrotropin-releasing hormone receptor (Homo sapiens) (UniProt P34981). Description: qHTS assay to identify small molecule antagonists of the thyrotropin-releasing hormone receptor (TRHR) signaling pathway (AID 1346877; active means well fitted inhibition curve with a large enough effect in the repeat runs, not every such curve was filed as active; further: series mostly up to about 51 µM). In outline:
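TRHR-expressing HEK293 cells loaded with calcium dye for 2 h at 37 C; compounds pre-incubated 5 min at room temperature before TRH challenge at 1 nM final. Intracellular calcium fluorescence read kinetically for 3 min; 15 concentrations in triplicate.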

Experiment [9] has the same target. Kind of experiment: qHTS assay to identify small molecule agonists of the thyrotropin-releasing hormone receptor (TRHR) signaling pathway (AID 1346891; calls by dose curve; further: series mostly up to about 58 µM). In outline:
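In 1536-format, 1500 TRHR-Hek293 cells per well grew 18 h, took up calcium dye for 2 h at 37 °C, received compound, and were read kinetically; 15-point titrations, triplicates.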

A short description of experiment [10]: Human pregnane X receptor (PXR) small molecule agonists, qHTS cell viability counter screen (AID 1346977). Further: nearly all actives have a fitted effect of over 50% in size. In outline:
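Readout is CellTiter-Fluor fluorescence from PXR-Luc HepG2 cells. Plated cells rested 5hr, then were treated with compounds for 24hr at 37C and 5% CO2, with reagent present during the last hour.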

Experiment [11] can be described thus: Caspase-3/7 induction in HepG2 cells by small molecules, qHTS assay (AID 1346978). Further: nearly all actives have a fitted effect of over 15% in size. In outline:
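Wild-type HepG2 cells, 2,000/well, settled 5 hr at 37 C and 5% CO2, then compound-treated for 17 hr; caspase-3/7 activity read by luminescent Caspase-Glo 3/7 after 30 min at room temperature.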

Experiment [12] can be described thus: Caspase-3/7 induction in CHO-K1 cells by small molecules, qHTS cell viability counter screen (AID 1346979). Further: nearly all actives have a fitted effect of over 35% in size. In outline: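 To flag cytotoxic compounds, treated CHO-K1 wild-type cells were given CellTiter-Fluor at 16hr and read fluorescently after 1hr at 37C; the caspase-3/7 luminescence was measured in these same wells.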
Experiment [13] in a line: Caspase-3/7 induction in CHO-K1 cells by small molecules, qHTS assay (AID 1346980). Further: nearly all actives have a fitted effect of over 15% in size. In outline:
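Wild-type CHO-K1 cells exposed to compounds for 17hr at 37 C, 5% CO2. Caspase-3/7 activity then measured by Caspase-Glo 3/7 luminescence after 30min at room temperature.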

A short description of experiment [14]: Caspase-3/7 induction in HepG2 cells by small molecules, qHTS cell viability counter screen (AID 1346981). Further: series mostly up to about 92 µM; nearly all actives have a fitted effect of over 30% in size. In outline:
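Wild-type HepG2 cells, 2,000/well, settled 5 hr at 37 C, 5% CO2 before compound addition. Viability read by CellTiter-Fluor fluorescence, reagent added after 16 hr compound exposure, then 1 hr at 37C, in the same wells as the caspase read.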

In experiment [15] the target is Nuclear receptor subfamily 1 group I member 2 (Homo sapiens) (UniProt O75469). Description: Human pregnane X receptor (PXR) small molecule agonists, qHTS assay (AID 1346982). Further: nearly all actives have a fitted effect of over 35% in size. Further: potency means the concentration at half of the fitted maximal effect. In outline: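 PXR-Luc HepG2 reporter cells (CYP3A4-driven luciferase) in 5% charcoal-stripped FBS medium, plated 5 h before compound addition, then treated 24 h at 37C. Luciferase read by ONE-Glo luminescence after 30 min at room temperature.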

Experiment [16] concerns the target Cytochrome P450 2D6 (Homo sapiens) (UniProt P10635). Description: Cytochrome P450 Family 2 Subfamily D Member 6 (CYP2D6) small molecule antagonists: luciferase reporter qHTS assay (AID 1671196). Further: nearly all actives have a fitted effect of over 50% in size. Further: potency means the concentration at half of the fitted maximal effect. On activity change, negative = inhibition: series mostly up to about 120 µM. In outline:
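Cell-free P450-Glo system: CYP2D6 with proluciferin substrate was pre-incubated with compound for 10 min, then reacted with NADPH regeneration for 1 h at room temperature. Luciferin product was detected after 20 min, and data were reported as relative luminescence units.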

Experiment [17] concerns the target Cytochrome P450 2C19 (Homo sapiens) (UniProt P33261). Description: Cytochrome P450 Family 2 Subfamily C Member 19 (CYP2C19) small molecule antagonists: luciferase reporter qHTS assay (AID 1671197). Further: nearly all actives have a fitted effect of over 65% in size. Further: potency means the concentration at half of the fitted maximal effect. On activity change, negative = inhibition: series mostly up to about 120 µM. In outline: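 P450-Glo CYP2C19 system: enzyme-substrate mix with compound 10 min at room temperature, then NADPH regeneration solution, 1 h at 37C. Proluciferin-to-luciferin conversion detected by luminescence after 20 min with detection reagent; ketoconazole as positive control.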
In general terms: Reporter assays use an easily measured gene product as a stand-in for the process of interest.

Unmarked numbers belong to inactive results. Results filed as inconclusive are left out. Calls of active or inactive are those of the source. Unless noted, the call rests on the fitted dose curve; in most records, active means well fitted curve in the direction sought with a large enough effect in the repeat runs; inconclusive means weak or mixed curves; inactive means no such curve, though single readings can be large; an effect the other way counts as inactive or inconclusive.
On the % scale 0 is the no-effect control and ±100 the full control effect.

Sequence of Nuclear receptor subfamily 1 group I member 2 (Homo sapiens) (O75469 whole entry, looked up): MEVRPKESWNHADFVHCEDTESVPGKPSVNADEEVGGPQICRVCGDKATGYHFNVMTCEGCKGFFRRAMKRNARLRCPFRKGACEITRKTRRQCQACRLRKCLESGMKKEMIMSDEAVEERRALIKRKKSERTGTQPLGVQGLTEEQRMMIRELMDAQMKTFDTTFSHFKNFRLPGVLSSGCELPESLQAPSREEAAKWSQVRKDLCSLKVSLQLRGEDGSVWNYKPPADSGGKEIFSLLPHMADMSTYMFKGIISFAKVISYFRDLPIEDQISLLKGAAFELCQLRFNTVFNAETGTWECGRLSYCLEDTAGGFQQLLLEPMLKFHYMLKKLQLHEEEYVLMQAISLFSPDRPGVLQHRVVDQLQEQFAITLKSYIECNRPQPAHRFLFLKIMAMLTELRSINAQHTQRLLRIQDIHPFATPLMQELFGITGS
Sequence of Thyrotropin-releasing hormone receptor (Homo sapiens) (P34981 whole entry, looked up): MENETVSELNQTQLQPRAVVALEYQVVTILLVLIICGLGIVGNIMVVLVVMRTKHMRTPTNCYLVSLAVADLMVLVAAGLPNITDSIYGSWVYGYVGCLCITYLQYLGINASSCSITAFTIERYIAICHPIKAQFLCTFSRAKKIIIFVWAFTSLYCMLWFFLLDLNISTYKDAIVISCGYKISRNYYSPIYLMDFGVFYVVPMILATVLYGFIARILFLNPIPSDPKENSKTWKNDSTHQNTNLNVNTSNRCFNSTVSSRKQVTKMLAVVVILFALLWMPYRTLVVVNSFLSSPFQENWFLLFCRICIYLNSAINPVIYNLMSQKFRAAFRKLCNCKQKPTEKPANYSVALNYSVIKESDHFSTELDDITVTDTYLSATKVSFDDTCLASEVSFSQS
Sequence of Cytochrome P450 2C19 (Homo sapiens) (P33261 whole entry, looked up): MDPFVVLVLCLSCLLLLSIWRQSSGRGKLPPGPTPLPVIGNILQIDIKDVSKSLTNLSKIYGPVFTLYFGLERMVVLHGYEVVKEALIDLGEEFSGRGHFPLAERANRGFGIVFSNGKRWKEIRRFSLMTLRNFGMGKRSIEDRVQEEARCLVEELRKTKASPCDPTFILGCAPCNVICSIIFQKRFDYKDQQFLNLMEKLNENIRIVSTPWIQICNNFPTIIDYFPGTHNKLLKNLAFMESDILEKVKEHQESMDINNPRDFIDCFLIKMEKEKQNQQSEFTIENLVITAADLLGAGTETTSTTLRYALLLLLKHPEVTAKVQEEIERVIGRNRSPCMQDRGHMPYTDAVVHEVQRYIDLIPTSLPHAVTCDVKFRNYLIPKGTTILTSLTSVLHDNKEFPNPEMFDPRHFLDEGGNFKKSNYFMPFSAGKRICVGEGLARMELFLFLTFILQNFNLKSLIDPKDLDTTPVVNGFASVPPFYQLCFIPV
Sequence of Progesterone receptor (Homo sapiens) (P06401 whole entry, looked up): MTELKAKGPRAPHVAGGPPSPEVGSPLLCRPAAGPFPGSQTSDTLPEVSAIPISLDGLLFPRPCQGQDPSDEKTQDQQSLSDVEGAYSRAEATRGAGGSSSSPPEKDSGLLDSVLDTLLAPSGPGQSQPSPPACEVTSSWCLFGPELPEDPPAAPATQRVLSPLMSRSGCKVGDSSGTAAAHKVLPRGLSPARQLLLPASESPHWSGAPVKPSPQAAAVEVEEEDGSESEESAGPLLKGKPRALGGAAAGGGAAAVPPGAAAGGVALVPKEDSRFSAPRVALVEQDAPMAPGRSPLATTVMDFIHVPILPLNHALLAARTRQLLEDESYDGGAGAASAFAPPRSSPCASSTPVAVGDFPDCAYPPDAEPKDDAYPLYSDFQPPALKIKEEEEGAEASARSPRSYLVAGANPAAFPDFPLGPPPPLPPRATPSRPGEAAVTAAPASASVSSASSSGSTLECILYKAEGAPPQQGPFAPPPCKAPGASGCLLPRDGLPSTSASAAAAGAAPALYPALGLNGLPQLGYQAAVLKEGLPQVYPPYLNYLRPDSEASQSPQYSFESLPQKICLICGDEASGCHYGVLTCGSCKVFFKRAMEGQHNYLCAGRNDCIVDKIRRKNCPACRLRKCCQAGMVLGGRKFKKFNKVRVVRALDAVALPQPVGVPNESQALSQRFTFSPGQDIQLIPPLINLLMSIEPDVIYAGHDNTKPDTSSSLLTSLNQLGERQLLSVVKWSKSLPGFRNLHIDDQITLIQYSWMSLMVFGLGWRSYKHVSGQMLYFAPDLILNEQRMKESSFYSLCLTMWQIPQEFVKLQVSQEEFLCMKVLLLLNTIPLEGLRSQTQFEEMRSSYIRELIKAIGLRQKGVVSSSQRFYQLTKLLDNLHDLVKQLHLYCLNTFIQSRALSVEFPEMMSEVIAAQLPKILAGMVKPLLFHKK
Sequence of Cytochrome P450 2D6 (Homo sapiens) (P10635 whole entry, looked up): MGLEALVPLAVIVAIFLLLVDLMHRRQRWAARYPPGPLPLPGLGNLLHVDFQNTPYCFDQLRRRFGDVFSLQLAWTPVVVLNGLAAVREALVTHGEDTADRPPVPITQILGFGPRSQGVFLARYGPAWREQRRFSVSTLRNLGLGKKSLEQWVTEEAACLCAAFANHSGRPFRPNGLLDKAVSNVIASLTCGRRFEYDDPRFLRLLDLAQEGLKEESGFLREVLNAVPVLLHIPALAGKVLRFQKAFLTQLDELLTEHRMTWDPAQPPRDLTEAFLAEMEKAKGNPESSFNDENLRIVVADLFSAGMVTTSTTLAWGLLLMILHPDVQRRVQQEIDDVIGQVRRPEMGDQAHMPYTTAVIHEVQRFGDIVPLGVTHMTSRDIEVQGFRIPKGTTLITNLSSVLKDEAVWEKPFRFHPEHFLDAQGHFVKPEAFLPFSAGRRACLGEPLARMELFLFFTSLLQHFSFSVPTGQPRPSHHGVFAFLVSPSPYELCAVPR

With `Cc1cc(C)c(C=O)c(C)c1`, the call in experiment [1] was inactive. Also, the Potency entry in [2], in experiment [3], in experiment [4], in [5], in experiment [6] and in experiment [7] was “inactive” in each case. Moreover, the Potency result in [8], in experiment [9], in experiment [10], in experiment [11], in [12] and in [13] was “inactive” in each case. For the same compound, the Potency result in [14] was “inactive”. Also, the Potency in experiment [15] was 43.3 µM (active).
For `O=C1OC(=O)c2ccc3c4c(ccc1c24)C(=O)OC3=O`, the result in experiment [1] was inactive. Further, the Potency result in experiment [2], in [3], in experiment [4], in [5], in [6] and in experiment [7] was “inactive” throughout. Moreover, the Potency entry in experiment [8], in [9], in experiment [10], in [11], in experiment [12] and in [13] was “inactive” in each case. In addition, the Potency entry in experiment [15] and in experiment [16] was “inactive” throughout.
Turning to `CCC(C)c1ccccc1` (stereo unspecified), the call in experiment [1] was inactive. Further, the Potency entry in [2], in [3], in [4], in experiment [5], in [6] and in [7] was “inactive” each time. Moreover, the Potency result in experiment [8], in [9], in experiment [10], in [11], in [12] and in [13] was “inactive” throughout. Further, the Potency entry in experiment [15] and in [16] was “inactive” throughout.
Regarding `CCN1CCN(c2cc(-c3ccc(F)cc3)c3c(n2)CCCCCC3)CC1`, the activation in experiment [1] was -3.65% [at 19 µM]; in experiment [7], -2.06% [at 15.8 µM]; in experiment [9] it was 0.262% [at 11.8 µM]; in experiment [15] it was -23.7% [at 19 µM]. Further, the activity change, negative = inhibition was -13.2% [at 18.9 µM] in experiment [2] and -2.56% [at 23.6 µM] in [17]. Moreover, the activity change, negative = cytotoxicity was 1.1% [at 18.9 µM] in [3]; 2.26% [at 19 µM] in experiment [4]; -0.583% [at 15.8 µM] in experiment [6]; 0.184% [at 19 µM] in [10]; 0.368% [at 19 µM] in experiment [12]; -1.31% [at 19 µM] in [14]. In addition, the viability change, negative = cytotoxic in [5] is 0.113% [at 15.8 µM]. Also, the activity, negative = inhibition in experiment [8] was 1.24% [at 10.5 µM]. Further, the caspase activation in experiment [11] was 0.316% [at 19 µM]. In addition, the caspase-3/7 activation in [13] was 1.46% [at 19 µM]. Also, the Potency in experiment [16] was 6.74 µM (active).
`ClC/C=C\CCl`: the compound was called inactive in experiment [1]. For the same compound, the Potency result in [2], in [3], in [4], in experiment [5], in experiment [6] and in [7] was “inactive” in each case. Moreover, the Potency result in experiment [8], in experiment [9], in experiment [10], in [11], in experiment [12] and in [14] was “inactive” each time. Also, the Potency in experiment [17] is 33.1 µM (active).
As to `CC(C)(C)C1=CC(=O)C=C(C(C)(C)C)C1=O`, the compound was classed as inactive in experiment [1]. Also, the Potency result in [2], in experiment [3], in [4], in experiment [5], in experiment [6] and in experiment [7] was “inactive” each time. Further, the Potency entry in [8], in experiment [9], in experiment [10], in experiment [11], in experiment [12] and in experiment [13] was “inactive” each time. Further, the Potency entry in experiment [14], in experiment [15] and in experiment [16] was “inactive” each time. Further, the Potency in experiment [17] was 3.17 µM (active).
For the compound `CCCCCCCCCCc1ccccc1`, the compound was classed as inactive in experiment [1]. In addition, the Potency entry in experiment [2], in experiment [3], in experiment [4], in experiment [5], in experiment [6] and in [7] was “inactive” each time. In addition, the Potency entry in experiment [8], in experiment [9], in experiment [10], in [11], in [12] and in experiment [13] was “inactive” throughout. Further, the Potency result in experiment [14], in [15] and in experiment [17] was “inactive” in each case.
With `NCCCCCCNCCCCCCN`, in experiment [1], the call was inactive. Besides, the Potency result in experiment [2], in [3], in [4], in experiment [5], in experiment [6] and in experiment [7] was “inactive” each time. The Potency entry in [8], in experiment [9], in [10], in [11], in experiment [12] and in experiment [13] was “inactive” throughout. Also, the Potency result in experiment [14], in [15] and in experiment [17] was “inactive” each time. Moreover, the Potency in experiment [16] is 4.94 µM (active).
